# Data taken from PubChem BioAssay AID493203 (National Center for Advancing Translational Sciences (NCATS), 2011).
# Results filed as inconclusive are left out. Values without a mark were called inactive. The source made the active and inactive calls. The call rests on the fitted dose curve; in most records, active means well fitted activation curve with a large enough effect; inconclusive means small, poorly fitted or top-dose-only effect; inactive means flat fitted curve, though single readings scatter.
# Assay: qHTS Assay for NPC1 Promoter Activators: Initial hit validation from the primary screen;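 on activity, positive = activation: reporter driven by the mutant form of the NPC1 promoter; % of control where 0% means no effect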
# Conditions: Huh7 NPC1 promoter-luciferase reporter, luminescence, 24 h; series mostly up to 46.1 µM; activity, positive = activation: at the top concentration
# Excerpt: NIH Chemical Genomics Center [NCGC] NIH Molecular Libraries Probe Production centers Network [MLPCN] MLPCN Grant: MH089375-01A1 Assay Submitter (PI): Yiannis A. Ioannou NCGC Assay Overview: Niemann Pick Type C (NPC) is a rare neurodegenerative lipidosis that is characterized by lipid storage in the endosomal/lysosomal system. Treatment modalities for this devastating disease are currently non-existent due to the severe obstacles associated with accessing the central nervous system with proteins or genes. The majority of mutations causing NPC disease are missense mutations that are distributed throughout the length of the NPC1 protein, with the most prevalent being the I1061T allele. Although NPC1 mutant proteins may be functional, they are typically trapped in the ER due to misfolding. […] We have developed and optimized a cell based luciferase reporter assay in 1536 well format for the identification of up-regulators of the mutant NPC1 promoter. This assay presents data on the validation of hits from the primary screen.
# The NPC1 promoter is cloned in front of the luciferase reporter gene, therefore NPC promoter activation results in luciferase expression. Frozen stock of the NPC1 promoter transfected Huh7 cells were obtained from the laboratory of Dr. Yiannis Ioannou (The Mount Sinai School of Medicine, New York, NY). Cells were propagated and maintained at NCGC in medium containing RPMI-1640 supplemented with 10% FBS, 2mM L-glutamine, and 50ug/ml penicillin/streptomycin. Cells were harvested in and plated for assays in OP-MEM I reduced-serum medium supplemented with 10% FBS. The Amplite luciferase reporter gene assay kit was purchased from ABD Bioquest and prepared/stored according to manufacturers recommendations. qHTS Assay Setup: 1. Dispensed 5ul of Huh7 cells stably expressing NPC1-luciferase at a density of 1500 cells per well 1536-well plates. 2. Incubate cells at 37C, 5% CO2, and 95% humidity for 2 hours. 3. Transferred 23nl per well of compound in DMSO solution. 4. Incubated at 37C, 5% CO2, and 95% humidity for 24 hours. 5. Dispensed 3ul per well of Amplite reagent(ABD Bioquest) per well. 6. Incubate at ambient for 10 minutes. 7. Read using the luminescence protocol on the ViewLux plate reader (Perkin Elmer).
# Potency means the concentration at half of the fitted maximal effect.
Structure (SMILES),"activity, positive = activation [%]",Potency
CCOc1cc(C2C(C#N)=C(N)Oc3n[nH]c(C)c32)ccc1OCCN1CCOCC1 (stereo not given),-5.42,–
CC(C)C1(CCNC(=O)c2cccs2)CCOC(C)(C)C1 (stereo not given),0.277,–
O=C(c1cccc(Oc2ccc([N+](=O)[O-])cc2)c1)N1CCOCC1,-1.18,–
O=C(NCC1CCCO1)C(c1ccc(F)cc1)N(Cc1ccc2c(c1)OCO2)C(=O)c1ccc(CN2CCOCC2)o1 (stereo not given),3.75,–
O=[N+]([O-])c1cnccc1Nc1ccc(F)cc1,9.68,–
Cc1ccc2c(c1)sc1nc(=O)n(-c3ccccc3)c(=O)n12,–,0.705 µM (active)
O=C(CCN1C(=O)c2ccccc2C1=O)Nc1ccc(-c2nc3ccccc3s2)cc1,–,0.25 µM (active)
CCOC(=O)CSc1nc2cc(C)ccc2cc1C#N,–,0.499 µM (active)
O=C(CSc1nnc(-c2ccc([N+](=O)[O-])cc2)o1)Nc1ccccn1,–,0.628 µM (active)
CCCNC(=O)C1CCN(S(=O)(=O)c2ccc3[nH]c(=O)ccc3c2)CC1,4.53,–
Cc1nnc2n(c1=O)N=C(c1ccc(Cl)cc1)CS2,–,1.12 µM (active)
NC(=O)C(=O)NN=C1C2CC3CC(C2)CC1C3,1.62,–
Cc1nc(SCC(=O)NC(=O)NC(C)(C)C)nc(C)c1C,1.65,–
CC1(C)CC(=O)c2c(O)c(-c3ccccc3)c(=O)n(-c3ccccc3)c2C1,4.96,–
Cc1ccc2nc(Nc3ccc(Cl)cc3)c3nncn3c2c1,4.35,–
COc1ccc(/C=C\C(=O)c2c(O)ccc3c(C)cc(=O)oc23)cc1OC,-33.2,–
CC(Sc1nnc(C(F)(F)F)n1C)C(=O)Nc1ccc(S(N)(=O)=O)cc1 (stereo not given),-2.17,–
CCN(C(=O)COC(=O)c1ccc(C=O)cc1)c1c(N)n(Cc2ccccc2)c(=O)[nH]c1=O,-1.43,–
CN(C)/C=N/c1c(C#N)cnn1-c1nc2ccccc2s1,20,–
COc1cccc(C(C(=O)NC2CCCC2)N(CCC(C)C)C(=O)CCC(=O)Nc2cc(C)on2)c1 (stereo not given),-13.5,–

Structure (SMILES),"activity, positive = activation [%]",Potency
CC1=C(C(=O)OC2CCCC(C)C2)C(c2ccccc2)NC(=O)N1 (stereo not given),-11.2,–
COc1ccc(OC)c(S(=O)(=O)N2CCN3CCCC3C2)c1 (stereo not given),-2.34,–
CC(C)C(NC(=O)c1ccc([N+](=O)[O-])cc1Cl)C(=O)N1CCCC1 (stereo not given),3.15,–
COc1cccc(CNC(=O)CN(c2cc(C)cc(C)c2)S(=O)(=O)c2c(C)noc2C)c1,-4.87,–
COCCNC(=O)C1CCC(CNS(=O)(=O)c2ccc(F)cc2)CC1 (stereo not given),1.82,–
CC(=O)NC(CCCN1C(=O)c2ccccc2C1=O)c1nnn(C)n1 (stereo not given),0.69,–
CC(=O)Nc1ccc(-c2csc(Nc3ncccn3)n2)cc1,–,0.499 µM (active)
Cc1nc(-c2ccccn2)sc1C(=O)Nc1ccc(F)cc1F,–,15.8 µM (active)
C=CCOC(=O)N1CCN(c2cccc(C(F)(F)F)c2)CC1,-3.82,–
COc1cccc(NC(=O)CN2C(=O)CSc3ccc(S(=O)(=O)N4CCC(C)CC4)cc32)c1,-15.8,–
NCCOc1ccccc1-c1ccccc1,0.267,–
CCOc1ccc(S(=O)(=O)NCc2ccccc2)cc1C(N)=O,-4.97,–
COc1ccc(C2(CNC(=O)/C=C/c3ccco3)CCCC2)cc1OC,-3.56,–
CCOC(=O)c1cc2sccc2n1CC(=O)N1CCCc2ccccc21,-13.7,–
Cc1[nH]n(-c2cccc3ccccc23)c(=O)c1/C=N/c1sc2c(c1C#N)CCC2,6.74,–
C=CCn1c(C)nnc1SCC(=O)Nc1nccs1,8.91,–
O=C(N/N=C/c1ccc(-c2ccc(Br)cc2)o1)c1ccc2c(c1)OCO2,14.3,–
CN(C)C(CNC(=O)CNC(=O)c1ccc2ccccc2c1)c1ccccc1 (stereo not given),-0.761,–
CCOC(=O)c1csc(COc2ccc(OC)cc2)n1,–,0.705 µM (active)
CC(C)(C)C(=O)N/C(N)=N/c1nc2ccccc2o1,–,0.499 µM (active)
